DT40 TDP1 CPT: growth inhibition of DT40 Tdp1-/-;hTDP1 cells with camptothecin (screen for TDP1 inhibitors). chicken DT40 Tdp1-/-;hTDP1 cells + 20 nM CPT, ATP luminescence, 48 h. Potency, µM (series often up to 46.2 µM), inactives show top-dose activity change, negative = growth inhibition, most hits filed as inhibitors. 12% of 420,000 active. AID 686979; also: potency is read from the fitted curve at half-maximal effect; nearly all actives have a fitted effect of over 55% in size
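Chicken DT40 Tdp1-/- cells stably complemented with human TDP1 were seeded at 400 cells/well in medium containing 20 nM camptothecin, exposed to pin-transferred compounds, and grown at 37 °C for at least 48 hr. Viability was read as ATP luminescence.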
RORgamma inh: blocks mouse ROR gamma transcriptional activity. Drosophila S2 Gal4-RORgamma UAS-luciferase reporter, 20 h. Potency, µM (top dose mostly 53.6 µM), inactives show at the top dose activity change, negative = inhibition, most hits filed as inhibitors. 5.4% of 310,000 active. AID 2551; also: potency is read from the fitted curve at half-maximal effect; nearly all actives have a fitted effect of over 60% in size
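Drosophila Schneider cells stably carrying a metallothionein-driven Gal4 DBD–ROR gamma fusion and a UAS-Photinus luciferase reporter were exposed to compound for 1 hr, then induced with copper sulfate (700 uM final) for 20 hr at ambient temperature before luminescence reading.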
IL-1B inflam inh: blocks inflammasome-driven IL-1 beta release | THP-1 LPS/ATP IL-1B secretion, AlphaLISA, 16 h; hits give low values | activity change, % at 57.5 µM | 4.7% of 360,000 active | AID 743279; in the data active = activity change below about -50%; inconclusive = mostly about -30% to -49%
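Secreted IL-1B measured by AlphaLISA bead assay after 16 h compound exposure of THP-1 cells; compounds (final up to 57.5 uM) added 1 h before LPS (250 ng/mL) and ATP (1.25 mM) stimulation; lower signal means less secretion.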
ELG1 repair inh: inhibitors of ELG1-dependent DNA repair in HEK293T cells; HEK293T ELG1-luciferase reporter, luminescence, 16 h; DNA damage induced by 5-fluorouridine; 2.3% of 330,000 active; Potency, µM (top dose mostly 46.1 µM), for inactives: at the top dose activity change, negative = inhibition, actives largely listed as inhibitors; also: potency is read from the fitted curve at half-maximal effect; nearly all actives have a fitted effect of over 55% in size
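Overnight (16 hr) co-exposure of 2,000 cells/well to 5-fluorouridine and compound at 37 °C preceded detection. Luciferase was quantified via ONE-Glo luminescence; loss of signal denotes inhibition.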
TDP1 cell noCPT: qHTS for Inhibitors of human tyrosyl-DNA phosphodiesterase 1 (TDP1): qHTS in cells in absence of CPT; DT40 Tdp1-/- hTDP1 cells, no CPT, ATP luminescence, 48 h; Potency, µM (highest dose often 46.2 µM), without a hit: top-dose activity change, negative = growth inhibition, most hits filed as inhibitors; 15% of 420,000 active; AID 686978, 2013; also: potency is read from the fitted curve at half-maximal effect; nearly all actives have a fitted effect of over 55% in size
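Readout: luminescence from CellTiter-Glo after 30 min in the dark at RT. Cells: DT40 Tdp1-/- with stable hTDP1, 400/well. Exposure: compounds alone, ≥48 hr, 37 °C.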
Gal4-VP16 FLuc: Gal4-VP16 reporter inhibition counter-screen | Drosophila S2 Gal4-VP16 UAS-luciferase, luminescence, 20 h | Potency, µM (highest dose often 53.6 µM), without a hit: at the top dose activity, negative = inhibition, hits mostly inhibitors | 3.5% of 310,000 active;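 also: Gal4-VP16 expression switched on by copper sulfate through the metallothionein promoter; potency is read from the fitted curve at half-maximal effect; nearly all actives have a fitted effect of over 50% in size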
ELG1 FLuc counter: luciferase inhibition in cell-free luciferin readout for ELG1 hits. shares compounds with ELG1 repair inh. cell-free firefly luciferase luminescence counter-screen, ViewLux. Potency, µM (top dose mostly 46.1 µM), inactives show at the highest dose activity change, negative = inhibition, usual class: inhibitors. 3% of 350 active; also: potency is read from the fitted curve at half-maximal effect
ELG1-Luc inh: inhibits ELG1-dependent DNA repair in HEK293T cells, confirmed; shares compounds with ELG1 repair inh; HEK293T ELG1-luciferase levels, luminescence; cells co-treated with 5-fluorouridine; Potency, µM (doses to about 46.1 µM), without a hit: top-dose activity change, negative = inhibition, most hits filed as inhibitors; 68% of 670 active; AID 624248; also: potency is read from the fitted curve at half-maximal effect; nearly all actives have a fitted effect of over 55% in size
ELG1-Luc MMS: MMS-stimulated human ELG1 repair inhibition, confirmed | Potency, µM (top dose mostly 46.1 µM), without a hit: top-dose activity change, negative = inhibition, hits mostly inhibitors | HEK293T luciferase-tagged ELG1 level, MMS stimulated | shares compounds with ELG1 repair inh | 53% of 670 active; also: potency is read from the fitted curve at half-maximal effect; nearly all actives have a fitted effect of over 60% in size
ELG1 5-FU: confirmation of ELG1 repair inhibitors: viability with 5FU. shares compounds with ELG1 repair inh. cell viability with 5-FU, ELG1-dependent repair. Potency, µM (highest dose often 46.1 µM), for the others: at the top dose activity change, negative = viability loss, actives largely listed as cytotoxic. 670 tested, under 10 active;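 also: ELG1-luc HEK293T cells cotreated with 5-fluorouridine at 10 µM final; potency is read from the fitted curve at half-maximal effect; viability measured 16 h after compound addition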
ELG1 MMS viab: confirmation of ELG1 repair inhibitors: viability with MMS | Cell viability with MMS, ELG1-dependent DNA repair | AID 624251 | Potency, µM (highest dose often 46.1 µM), without a hit: at the top dose activity change, negative = viability loss, actives largely listed as cytotoxic | shares compounds with ELG1 repair inh | 33% of 670 active;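 also: ELG1-luc HEK293T cells co-treated with 10 µM MMS; potency is read from the fitted curve at half-maximal effect; viability read 16 h after compound addition; nearly all actives have a fitted effect of over 60% in size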
ELG1 unstim viab: unstimulated viability counter-screen for ELG1 repair hits; shares compounds with ELG1 repair inh; 8% of 900 active; cell viability counter-screen, unstimulated, luminescence; Potency, µM (doses to about 45.9 µM), for inactives: at the highest dose activity change, negative = loss of viability, usual class: cytotoxic;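 also: potency is read from the fitted curve at half-maximal effect; compound exposure lasted 16 hours before reading; nearly all actives have a fitted effect of over 55% in size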
FLuc enzyme: firefly luciferase inhibition counter-screen. 10% of 350 active. shares compounds with ELG1 repair inh. purified firefly luciferase, luminescence counter-screen. Potency, µM (doses to about 57.5 µM), for the others: at the top dose activity, negative = inhibition, most hits filed as inhibitors; also: potency is read from the fitted curve at half-maximal effect
* marks the source's active call; other numbers are inactive results; [ ] = dose if it differs, or a comment. Only a sample is shown. Unless noted, calls follow the shape of the dose curve; as a rule, active = well fitted curve in the direction sought with a large enough effect; inconclusive = small, poorly fitted or top-dose-only effect, or another doubt; inactive = no such curve, though single readings can be large; an effect the other way counts as inactive or inconclusive. % is scaled to controls: 0 for no effect and ±100 for the full control effect.

How did O=C(CSc1ccc(F)cc1)Nc1ccc(N2CCOCC2)c(Cl)c1 do in these assays?
DT40 TDP1 CPT: -28.5%; RORgamma inh: inconclusive; IL-1B inflam inh: 0.0; ELG1 repair inh: 5.4%; TDP1 cell noCPT: inconclusive; Gal4-VP16 FLuc: 27.8%

How did C=CCn1c(Oc2ccccc2F)nc2c1c(=O)n(C)c(=O)n2C do in these assays?
DT40 TDP1 CPT: inconclusive; RORgamma inh: 28.0%; IL-1B inflam inh: 13.7; ELG1 repair inh: 4.11µM*; TDP1 cell noCPT: -25.5%; Gal4-VP16 FLuc: -11.3%; ELG1-Luc inh: 17.7µM*; ELG1-Luc MMS: 19.9µM*; ELG1 5-FU: inconclusive; ELG1 MMS viab: 1.1%; ELG1 unstim viab: 2.5%

How did CN(C)c1ccc(/C=C/c2ccnc3ccc(F)cc23)cc1 do in these assays?
DT40 TDP1 CPT: 12.6µM*; TDP1 cell noCPT: 14.1µM*; ELG1 FLuc counter: -8.5%; ELG1 unstim viab: -14.4%; FLuc enzyme: 0.184µM*

Results for Cc1ccc(NC(=O)c2ccc(OC(=O)c3cc4ccccc4o3)cc2)cc1 ?
DT40 TDP1 CPT: -15.2%; RORgamma inh: 1.3%; IL-1B inflam inh: 14.1; ELG1 repair inh: inconclusive; TDP1 cell noCPT: -4.7%; Gal4-VP16 FLuc: inconclusive; ELG1 FLuc counter: 65.1%; ELG1 unstim viab: -1.5%; FLuc enzyme: inconclusive

How did Cc1ccc(NC(=O)c2ccc(OC(=O)c3ccco3)cc2)cc1 do in these assays?
DT40 TDP1 CPT: -17.9%; RORgamma inh: 32.5%; IL-1B inflam inh: -7.8; ELG1 repair inh: inconclusive; TDP1 cell noCPT: -14.3%; Gal4-VP16 FLuc: -1.1%; ELG1 FLuc counter: 76.3%; ELG1 unstim viab: -0.6%; FLuc enzyme: -11.4%

What do the screens show for `CC1=CC(C)(C)N(C(=O)CSc2nnc(N)s2)c2ccccc21`?
DT40 TDP1 CPT: -21.4%; RORgamma inh: -3.6%; IL-1B inflam inh: -11.2; ELG1 repair inh: 1.6%; TDP1 cell noCPT: -37.6%; Gal4-VP16 FLuc: 3.8%

Results for O=C(CN(c1cccc(Br)c1)S(=O)(=O)c1ccccc1)N/N=C/c1cc([N+](=O)[O-])ccc1O ?
DT40 TDP1 CPT: inconclusive; IL-1B inflam inh: 118.0; TDP1 cell noCPT: inconclusive

Results for COCc1ccc(-c2c(-c3cc(OC)cc(OC)c3)oc(=O)c3cc(OC)c(OC)cc23)cc1 ?
DT40 TDP1 CPT: 16.4µM*; IL-1B inflam inh: 0.0; ELG1 repair inh: 0.58µM*; TDP1 cell noCPT: 20.6µM*; ELG1 FLuc counter: 32.2%; ELG1-Luc inh: 5µM*; ELG1-Luc MMS: 3.8%; ELG1 5-FU: inconclusive; ELG1 MMS viab: -2.0%; ELG1 unstim viab: inconclusive; FLuc enzyme: inconclusive

Results for CCc1ccc(OCC(=O)Nc2ccc(-c3nc4ccccc4o3)c(O)c2)cc1 ?
DT40 TDP1 CPT: inconclusive; RORgamma inh: 14.6%; IL-1B inflam inh: 11.6; ELG1 repair inh: inconclusive; TDP1 cell noCPT: inconclusive; Gal4-VP16 FLuc: -4.9%; ELG1 FLuc counter: 14.9%; ELG1 unstim viab: -1.9%; FLuc enzyme: 0.6%

What do the screens show for `COc1cccc([C@@H]2Oc3ccc(OC)cc3C[C@H]2OC(=O)Nc2cc(OC)c(OC)c(OC)c2)c1`?
RORgamma inh: -3.3%; Gal4-VP16 FLuc: 1.7%

How did O=S(=O)(NCC(c1cccnc1)N1CCN(c2ccc(F)cc2)CC1)c1cc(F)ccc1F (configuration not stated) do in these assays?
DT40 TDP1 CPT: inconclusive; IL-1B inflam inh: -13.8; TDP1 cell noCPT: inconclusive

How did O=C(OCC(=O)N1CCCCC1)c1cccs1 do in these assays?
DT40 TDP1 CPT: 9.7%; IL-1B inflam inh: -0.2; ELG1 repair inh: inconclusive; TDP1 cell noCPT: 5.7%; ELG1 unstim viab: -7.1%

What do the screens show for `O=C(CN1CCCC1c1cccs1)Nc1cc(S(=O)(=O)N2CCCC2)ccc1Cl` (configuration not stated)?
DT40 TDP1 CPT: inconclusive; IL-1B inflam inh: 9.4; ELG1 repair inh: 0.0%; TDP1 cell noCPT: inconclusive

How did COc1cnc(-c2ccccn2)nc1Sc1ccc(Cl)cc1 do in these assays?
DT40 TDP1 CPT: 1.3µM*; RORgamma inh: 5.62µM*; IL-1B inflam inh: 32.8; ELG1 repair inh: 0.366µM*; TDP1 cell noCPT: 1.46µM*; Gal4-VP16 FLuc: 5.62µM*; ELG1 FLuc counter: 5.2%; ELG1-Luc inh: 28.1µM*; ELG1-Luc MMS: inconclusive; ELG1 5-FU: 14.9%; ELG1 MMS viab: -11.6%; ELG1 unstim viab: -11.2%; FLuc enzyme: -7.4%

What do the screens show for `Cc1ccc(C)c(S(=O)(=O)N2CCCCC2CCNC(=O)C(=O)NCc2ccncc2)c1` (configuration not stated)?
DT40 TDP1 CPT: inconclusive; IL-1B inflam inh: 2.5; ELG1 repair inh: -22.9%; TDP1 cell noCPT: inconclusive
